High-throughput results: PubChem BioAssay, The Scripps Research Institute Molecular Screening Center
A selection: hits, their analogues and other compounds. The true share with any hit is near 4.1%.
DAX1 inh-1: DAX1 (NR0B1) inhibition, primary screen; 370,000 tested, 1.1% active; HEK293T StAR-luciferase reporter, SF-1/DAX-1 repression relief; inhibition, % at 6.8 µM; AID 652010;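 active = inhibition above the mean over all tested compounds plus 3 SD, cut at about 3.6% in these data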;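 note: higher inhibition means more luminescence from relief of DAX-1 repression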
ssDAF12 agonist: activates DAF-12 receptor from parasite S. stercoralis; HEK293 ssDAF-12/GRIP1 lit1-tk-luc reporter, luminescence; % of 3 µM dafachronic acid response; activation, % at 6.8 µM; 370,000 tested, 1% active; AID 652126;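 active = activation above the mean over all tested compounds plus 3 SD, cut at about 0.9% in these data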
hgDAF-12 ag: hgDAF-12 agonism, primary luciferase screen. HEK293 GAL4-hgDAF12 UAS-luciferase reporter, agonist luminescence; normalized to butyrate control. activation, % at 6.8 µM. 370,000 tested, 1.8% active;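 active = activation above a cutoff set at the mean of all screened compounds plus 3 SD, cut at about 10% in these data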
DAX1 inh-2: NR0B1 (DAX1) inhibition. 340,000 tested, 0.99% active. HEK293 Gal4-DAX1 luciferase reporter, luminescence. P51843. inhibition, % at 6.75 µM;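 active = inhibition above the mean over all tested compounds plus 3 SD, cut at about 4.2% in these data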;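 note: inhibition shows as a rise in luminescence from relieved DAX1 repression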
Target sequence (P51843 207-470 limits assumed): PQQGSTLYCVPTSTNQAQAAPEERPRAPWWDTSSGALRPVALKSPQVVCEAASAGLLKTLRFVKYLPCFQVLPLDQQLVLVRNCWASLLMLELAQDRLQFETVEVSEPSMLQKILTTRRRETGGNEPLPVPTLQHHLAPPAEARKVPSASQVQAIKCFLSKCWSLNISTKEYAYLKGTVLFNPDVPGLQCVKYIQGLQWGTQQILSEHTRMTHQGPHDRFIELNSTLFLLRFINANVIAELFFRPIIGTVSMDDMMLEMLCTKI
hcDAF-12 act: H. contortus DAF-12 activation, primary screen | HEK293 hcDAF-12 lit1-tk-luc reporter, luminescence; 0% DMSO, 100% Δ7-dafachronic acid | activation, % at 6.8 µM | 370,000 tested, 1.4% active | AID 652067;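 active = activation above the mean of all tested compounds plus 3 SD, cut at about 5.5% in these data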
Each line names hits and unclear results; the compound was inactive in the other large screens.

COc1ccc([C@H]2OC(=O)C[C@@H]2C(=O)N2CCN(c3ccccc3Cl)CC2)cc1OC	none (no result: DAX1 inh-2)
Cc1c(NC(=O)C2CCCN(S(=O)(=O)c3ccccc3[N+](=O)[O-])C2)c(=O)n(-c2ccccc2)n1C (centres undefined)	none (no result: DAX1 inh-2)
C[C@H]1CN([C@@H](C)CO)S(=O)(=O)c2ccc(Br)cc2O[C@H]1CN(C)C(=O)c1cccnc1	none
COc1cc(/C=N/NS(=O)(=O)c2ccc(C)cc2)ccc1OCc1cccc(C(=O)O)c1	hgDAF-12 ag 10
Cc1cc(NN=Cc2ccccn2)nc2ccccc12	none (no result: DAX1 inh-2)
O=[N+]([O-])c1cccnc1Oc1ccc(OCc2ccccc2)cc1	none
O=C(NCc1ccccc1)c1cccc(COc2cc(Cl)ccc2Cl)c1	hgDAF-12 ag 10.7
COc1ccc(NC(=O)/C=C/C(=O)O)cc1Cl	none
COc1ccc(C(=O)Oc2ccc(/C=N/Nc3ccc(Cl)c(C(=O)O)c3)cc2OC)cc1	none
COc1ccc(OCc2cc(C(=O)N[C@H]3CCCCNC3=O)no2)c(Cl)c1	DAX1 inh-1 3.6
COc1cc(OC)cc(C(=O)NC(=S)N2CCCCC2c2cccnc2)c1 (centres undefined)	none
CCN(CC)C(=N)/C(C#N)=N/Nc1ccc(C)cc1	DAX1 inh-2 7.1
CC(C)[C@H](NC(=O)[C@@H]1CCCN1)C(=O)N1CCC2CCN(S(=O)(=O)c3ccccc3)CC21 (some centres undefined)	none (no result: DAX1 inh-2)
CCOC(=O)Cc1nc(N2CCN(C(=O)C3CCCO3)CC2)c2c(C)c(C(=O)OCC)sc2n1 (centres undefined)	none (no result: DAX1 inh-2)
CC(=O)Nc1ccc(S(=O)(=O)NCc2ccccn2)cc1	DAX1 inh-2 4.3
O=C(Cc1noc2ccccc12)Nc1ccccn1	hgDAF-12 ag 10.7
COc1ccc(/C=C2/C(=O)N(c3nc4ccccc4s3)N=C2CSc2ccc(Cl)cc2)cc1	hcDAF-12 act 5.6
O=C(NC(Cc1ccccc1)C(=O)O)c1ccccc1 (centres undefined)	none
Cc1ccc(C(=O)NN2C(=O)C3C(C2=O)C2C=CC3C23CC3)cc1 (centres undefined)	none
CCn1cc(-c2cc(C(=O)O)c3ccccc3n2)cn1	none
Cc1ccc(S(=O)(=O)N(C)CC(=O)Nc2nc3ccccc3s2)cc1	none
COc1ccc(C2C(C(=O)N3CCN(C=O)CC3)CC(=O)N2c2ccc(OC)cc2)cc1 (centres undefined)	none (no result: DAX1 inh-2)
O=C1c2ccccc2C(=O)c2c(O)c(O)cc(O)c21	none
C[C@@H]1ON(C)[C@H]2C[C@H]3c4[nH]c5c(-c6cccc(F)c6)cccc5c4CCN3C(=O)[C@@H]12	none (no result: DAX1 inh-2)
COc1ccc2nc3sc(C(=O)NCCN4CCc5ccccc5C4)cc3cc2c1	hgDAF-12 ag 12
COC(=O)[C@H]1[C@@H](O)[C@@]2(O)c3c(OC)cc(OC)cc3O[C@@]2(c2ccc(OC)cc2)[C@@H]1c1ccc(F)cc1	none (no result: DAX1 inh-2)
CC(C)(C)NC(=O)C1Cc2ccccc2CN1 (centres undefined)	DAX1 inh-2 7.3
O=C(NCCc1ccc(F)cc1)c1cc2ccccc2oc1=O	DAX1 inh-2 4.3
CCCNC(=O)c1cc(C2CCCN(S(=O)(=O)c3cccs3)C2)on1 (centres undefined)	ssDAF12 agonist 1.1 (no result: DAX1 inh-2)
CN(C)CCNC(=O)c1cccc2ccc(-c3ccc(-c4ccccc4)cc3)nc12	ssDAF12 agonist 1.2
O=c1c2ccccc2nnn1CSc1nc2ccccc2[nH]1	hgDAF-12 ag 11
Cc1ccc(Nc2nc(CSc3n[nH]c(N)n3)cs2)cc1	hgDAF-12 ag 12
Cc1oncc1C(=O)Nc1ccc(C(F)(F)F)cc1	DAX1 inh-1 4.3
CN1CCCCC(NC(=O)c2cccc(C(F)(F)F)c2)C1=O (centres undefined)	none (no result: DAX1 inh-2)
COc1cccc(C(=O)NCCSc2ccc(C)cc2)c1	none
CCc1ccccc1-c1cc(C(=O)OC)c2n(c1=O)CCC2	none (no result: DAX1 inh-2)
COC(=O)[C@H](CCSC)NC(=O)Cn1cnc(C(=O)Nc2ccc(C)c(C)c2)n1	hgDAF-12 ag 11, hcDAF-12 act 5.7
O=C(NC(Cc1c[nH]c2ccccc12)C(=O)O)c1ccccc1 (centres undefined)	ssDAF12 agonist 1.2
COc1ccc(CCNC(=O)c2cccnc2Cl)cc1OC	DAX1 inh-2 6.3
Cc1ncsc1C(=O)Nc1nc2c(s1)CCCC2	hgDAF-12 ag 12.9
COc1ccc2nc(NC(=O)c3cc(C)oc3C)sc2c1	hgDAF-12 ag 10.6
CCSc1nnc(-c2ccco2)n1C	none (no result: DAX1 inh-2)
Cn1c(SCC(=O)Nc2ccccc2-c2ccccc2)nnc1-c1ccccc1	none (no result: DAX1 inh-2)
COCCNC(=O)C1CC(c2ccc([N+](=O)[O-])cc2)=NO1 (centres undefined)	none
CCOC(=O)c1ccc(-c2ccc3c(c2)CCC3)nc1C	hcDAF-12 act 5.6
Nc1cccc2c1C(=O)c1ccc(Cl)cc1C2=O	DAX1 inh-1 3.7
COc1ccc(CC(=O)NC2CCSc3ccccc32)c(OC)c1 (centres undefined)	DAX1 inh-2 7.7
CC(=NNc1cc(C)c2ccccc2n1)c1ccccn1	ssDAF12 agonist 0.9 (no result: DAX1 inh-2)
O=C(Nc1nc2cc3c(cc2s1)OCO3)C1=COCCO1	none
Cc1ccc(-c2nn(-c3ccccc3)cc2/C=C2\SC(=S)N(CC(=O)O)C2=O)cc1	ssDAF12 agonist 1.6
COc1ccc(-c2noc(C3CCCN(C(=O)Nc4ccc(C)c(F)c4)C3)n2)cc1 (centres undefined)	none (no result: DAX1 inh-2)
CCCC(C)NNC(=O)c1cc2ccccc2[nH]1 (centres undefined)	none
Cc1ccc(Sc2ncccc2C(=O)N(C)Cc2cccs2)c(C)c1	DAX1 inh-2 4.6
O=c1c2ccccc2nc2ccc(NCc3cccs3)nn12	DAX1 inh-2 4.7
NC1=NN=C(c2ccc3c(c2)OCCO3)CS1	DAX1 inh-1 4.5, hgDAF-12 ag 13
Cc1ccc(S(=O)(=O)N2CCC(c3nc4ccccc4o3)CC2)s1	none (no result: DAX1 inh-2)
CCN(CC)C(=O)C(C)N(C#N)c1nc(C)cc(C)n1 (centres undefined)	hcDAF-12 act 6.3
COc1ccc(C(=O)/C=C/c2ccccc2)c(O)c1	none
O=C(Nc1ccc(Cl)cc1)NC1CCCCC1	none
